Compound activity (PubChem BioAssay)
LmPK inhibitor: qHTS Assay for Inhibitors of Leishmania Mexicana Pyruvate Kinase (LmPK) | Q27686 | purified LmPK, Kinase-Glo ATP luminescence, 1 h | Potency, µM (highest dose often 57.5 µM), usual class: inhibitors | 290,000 tested, 0.37% active
Target sequence (Q27686 whole entry, looked up): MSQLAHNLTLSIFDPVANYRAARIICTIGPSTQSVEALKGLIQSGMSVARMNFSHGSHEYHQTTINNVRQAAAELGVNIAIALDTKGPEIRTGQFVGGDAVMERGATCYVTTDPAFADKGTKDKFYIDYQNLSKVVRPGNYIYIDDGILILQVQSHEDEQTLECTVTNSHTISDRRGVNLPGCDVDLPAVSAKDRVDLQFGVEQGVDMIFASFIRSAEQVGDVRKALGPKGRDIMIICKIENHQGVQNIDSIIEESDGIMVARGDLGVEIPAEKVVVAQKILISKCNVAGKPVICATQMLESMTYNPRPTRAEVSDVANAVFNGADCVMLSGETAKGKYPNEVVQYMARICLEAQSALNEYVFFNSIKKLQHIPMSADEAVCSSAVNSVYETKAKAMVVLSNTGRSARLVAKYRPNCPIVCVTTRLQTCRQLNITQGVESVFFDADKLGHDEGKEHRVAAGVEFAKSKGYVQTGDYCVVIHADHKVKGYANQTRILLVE
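Pyruvate kinase activity monitored as ATP production (luciferase luminescence). Conditions: 0.1 nM enzyme, 0.5 mM PEP, 0.1 mM ADP, 1 h, RT; normalized against uninhibited and no-enzyme wells.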
Pf growth 48h: Primary qHTS for delayed death inhibitors of the malarial parasite plastid, 48 hour incubation | P. falciparum luciferase growth in erythrocytes, 48 h | Potency, µM (highest dose often 28.7 µM), usual class: inhibitors | 310,000 tested, 5.9% active | AID 504832, 2011
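Luciferase-expressing P. falciparum in infected erythrocytes (2% hematocrit, 0.1% parasitemia final) in RPMI 1640/0.5% Albumax were exposed to compound for 48 hours at 37 C, 5% CO2; growth read as luminescence.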
Shiga toxin inh: A qHTS for Small Molecule Inhibitors of Shiga Toxin; 290,000 tested, 9.2% active; inhibition, % at 38.7 µM; Vero cells, Shiga toxin protein synthesis inhibition reporter; in the data active = inhibition mostly above about 28%, no sharp cut-off; inactive = mostly below about 43%
Cycloheximide cs: Cycloheximide Counterscreen for Small Molecule Inhibitors of Shiga Toxin | cell reporter, cycloheximide protein synthesis inhibition counterscreen | max response, % | 300,000 tested, 12% active | AID 2314, 2010; in the data active = max response mostly above about 13%, no sharp cut-off; inactive = mostly below about 14%; note: read at 38.3 µM for the half of the compounds with a filed dose
Pf growth 96h: Primary qHTS for delayed death inhibitors of the malarial parasite plastid, 96 hour incubation; P. falciparum luciferase reporter growth, 96 h; Potency, µM (top dose mostly 28.7 µM), hits mostly inhibitors; 320,000 tested, 6.9% active; AID 504834, 2011
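P. falciparum expressing integrated firefly luciferase grown in erythrocytes (2% hematocrit, 0.05% parasitemia final) with compounds for 96 hours at 37 C, 5% CO2. Growth inhibition read as loss of luminescence after adding luciferase detection reagent.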
Numbers stand for hits; [ ] = dose if it differs, or a comment. An excerpt weighted towards active compounds, which were near 22% of everything screened. Unless noted, calls come from the whole dose curve; as a rule, active = well fitted inhibition curve with a large enough effect; inconclusive = small, poorly fitted or top-dose-only effect, or another doubt; inactive = no such curve, though single readings can be large or run the other way.

Cc1ccc(C(=O)NC2CCCCCCC2)cc1S(=O)(=O)N1CCOCC1 was read as Pf growth 48h inconclusive and Pf growth 96h 9.3µM.
For COc1ccc2[nH]cc(C(=O)CN3CCN(C4CCCCC4)CC3)c2c1 the results were LmPK inhibitor inactive, Pf growth 48h inactive, Shiga toxin inh inactive, Cycloheximide cs inactive and Pf growth 96h inactive.
`Cc1ccc(-c2csc(NC(=O)CCNC(=O)c3ccccc3Cl)n2)cc1` gave LmPK inhibitor inactive, Pf growth 48h inconclusive, Shiga toxin inh inactive, Cycloheximide cs inactive and Pf growth 96h inconclusive.
Screening Cc1cc(C(=O)Nc2ccccc2C(F)(F)F)no1 returned LmPK inhibitor inactive, Pf growth 48h inactive, Shiga toxin inh inactive, Cycloheximide cs inactive and Pf growth 96h 10µM.
`CC1(C(=O)Nc2ccc3ccccc3c2)CC1(Br)Br` (configuration not stated) gave LmPK inhibitor inactive, Pf growth 48h inactive, Shiga toxin inh 65.3, Cycloheximide cs 28.9 and Pf growth 96h inactive.
`CC1CCCN(c2ccc(C(=O)NCc3cccs3)cn2)C1` (configuration not stated) gave LmPK inhibitor inactive, Pf growth 48h inactive, Shiga toxin inh active, Cycloheximide cs 45 and Pf growth 96h inconclusive.
Screening CCCCC1(c2ccc(F)cc2)NC(=O)N(CC(=O)N2CCN(C(=O)c3ccco3)CC2)C1=O (configuration not stated) returned LmPK inhibitor inactive, Pf growth 48h inactive, Shiga toxin inh inactive, Cycloheximide cs inactive and Pf growth 96h 6.6µM.
`CCCCCCN1CC(=O)N2Cc3[nH]c4ccccc4c3C[C@H]2C1=O` gave LmPK inhibitor inactive, Pf growth 48h inconclusive, Shiga toxin inh inactive, Cycloheximide cs inactive and Pf growth 96h inconclusive.
Screening CC(Oc1ccccc1)C(=O)Nc1ccc(S(=O)(=O)N2CCN(C)CC2)cc1 (configuration not stated) returned Pf growth 48h inconclusive and Pf growth 96h 0.0657µM.
Screening CCOC(=O)C1CCCN(C(=O)c2cc(=O)c3ccccc3o2)C1 (configuration not stated) returned LmPK inhibitor inactive, Pf growth 48h inactive, Shiga toxin inh inactive, Cycloheximide cs inactive and Pf growth 96h inactive.
Cc1cc(C)nc(N2CCCC(C(=O)NC(C)C)C2)n1 (configuration not stated) was read as LmPK inhibitor inactive, Pf growth 48h inactive, Shiga toxin inh inactive, Cycloheximide cs inactive and Pf growth 96h inconclusive.
`Cc1ccc(-c2nc(SC(C)C(=O)N3CCCC3)n[nH]2)cc1` (configuration not stated) gave Pf growth 48h inactive and Pf growth 96h inconclusive.
`O=C(CSc1nnc(NC(=O)C2CC2)s1)Nc1ccc(F)cc1F` gave LmPK inhibitor inactive, Pf growth 48h inactive, Shiga toxin inh inactive, Cycloheximide cs inactive and Pf growth 96h inactive.
Screening O=C(NCCc1cn2ccsc2n1)c1cccs1 returned LmPK inhibitor inactive, Pf growth 48h inactive, Shiga toxin inh 24.9, Cycloheximide cs 23.3 and Pf growth 96h inactive.
Screening CCC(=O)Nc1ccc2ccccc2c1 returned LmPK inhibitor inactive, Pf growth 48h inactive, Shiga toxin inh inactive, Cycloheximide cs inactive and Pf growth 96h inactive.
Screening COc1ccc(-n2c(N)c(C(=O)NCc3ccco3)c3nc4ccccc4nc32)cc1OC returned LmPK inhibitor inactive, Pf growth 48h 13.1µM, Shiga toxin inh inactive, Cycloheximide cs inactive and Pf growth 96h inconclusive.
Screening CCCn1c(SCC(=O)OCC)nc(C(F)(F)F)cc1=O returned LmPK inhibitor inactive, Pf growth 48h inactive, Shiga toxin inh inactive, Cycloheximide cs inactive and Pf growth 96h inactive.
For Cc1ccn(C(=O)c2ccc(NC(=O)CC(C)C)cc2)n1 the results were LmPK inhibitor inactive, Pf growth 48h inactive, Shiga toxin inh inactive, Cycloheximide cs 15.0 and Pf growth 96h inactive.
COc1ccc2oc(C(=O)OCC(=O)Nc3ccccc3OC)c(C)c2c1 was read as Pf growth 48h inactive and Pf growth 96h inactive.
For CCOC(=O)C1(CCc2ccccc2)CCN(Cc2cccc3cnccc23)CC1 the results were LmPK inhibitor inactive, Pf growth 48h inconclusive, Shiga toxin inh inactive, Cycloheximide cs inactive and Pf growth 96h 7.38µM.
`O/N=C/c1cc(Br)cc(Br)c1OCc1ccccc1` gave LmPK inhibitor inactive, Pf growth 48h inactive, Shiga toxin inh inactive, Cycloheximide cs inactive and Pf growth 96h inactive[5.75 µM].
Screening COc1cccc(N(C(=O)c2cnccn2)C(C(=O)NC2CCCCC2)c2ccc(Cl)cc2)c1 (configuration not stated) returned LmPK inhibitor inactive, Pf growth 48h inconclusive, Shiga toxin inh inactive, Cycloheximide cs inactive and Pf growth 96h inconclusive.
Cc1ccccc1NS(=O)(=O)c1ccc(C(=O)N2CC(C)OC(C)C2)cc1 (configuration not stated) was read as Pf growth 48h inactive and Pf growth 96h inactive.
Screening Cc1ccc(-c2csc(N3CCC(NS(=O)(=O)c4ccc5c(c4)OCCO5)CC3)n2)cc1 returned LmPK inhibitor inactive, Pf growth 48h inconclusive, Shiga toxin inh inactive, Cycloheximide cs inactive and Pf growth 96h 9.28µM.
For CC(C)(/C=N/NC(=O)CSCc1ccccc1Cl)CCC#N the results were LmPK inhibitor inactive, Pf growth 48h inactive, Shiga toxin inh inactive, Cycloheximide cs inactive and Pf growth 96h inactive.
COCCNC(=O)CC(c1ccccc1)c1ccccc1 was read as LmPK inhibitor inactive, Shiga toxin inh inactive, Cycloheximide cs inactive and Pf growth 96h 9.28µM.
Screening OCC1(C2=NOC(O)(C(F)(F)F)C2)CCCCC1 (configuration not stated) returned LmPK inhibitor inactive, Pf growth 48h inactive, Shiga toxin inh inactive, Cycloheximide cs inactive and Pf growth 96h inactive.
`c1cncc(-c2noc(-c3ccc4ccccc4c3)n2)c1` gave LmPK inhibitor inactive, Pf growth 48h inactive, Shiga toxin inh 102, Cycloheximide cs 27 and Pf growth 96h inactive.
